Source: PubChem (National Center for Advancing Translational Sciences (NCATS))
Gal4-VP16 FLuc: VP16 counterscreen qHTS for inhibitors of ROR gamma transcriptional activity. Drosophila S2 Gal4-VP16 UAS-luciferase, luminescence, 20 h. hit rate 3.5% among 310,000. AID 2546, 2010. Potency, µM (titrated, usually from 53.6 µM), without a hit: at the top dose activity, negative = inhibition, usual class: inhibitors;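 note: Gal4-VP16 expression switched on by copper sulfate through the metallothionein promoter; nearly all actives have a fitted effect of over 50% in size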
TDP1 block: qHTS Assay for Inhibitors of Tyrosyl-DNA Phosphodiesterase (TDP1). hit rate 0.28% among 350,000. AID 485290, 2010. Potency, µM (doses to about 130 µM), without a hit: at the top dose activity change, negative = inhibition, hits mostly inhibitors. recombinant TDP1, AlphaScreen DNA substrate cleavage. Tyrosyl-DNA phosphodiesterase 1 (Homo sapiens), Q9NUW8; note: nearly all actives have a fitted effect of over 40% in size
Target sequence (Q9NUW8 whole entry, looked up): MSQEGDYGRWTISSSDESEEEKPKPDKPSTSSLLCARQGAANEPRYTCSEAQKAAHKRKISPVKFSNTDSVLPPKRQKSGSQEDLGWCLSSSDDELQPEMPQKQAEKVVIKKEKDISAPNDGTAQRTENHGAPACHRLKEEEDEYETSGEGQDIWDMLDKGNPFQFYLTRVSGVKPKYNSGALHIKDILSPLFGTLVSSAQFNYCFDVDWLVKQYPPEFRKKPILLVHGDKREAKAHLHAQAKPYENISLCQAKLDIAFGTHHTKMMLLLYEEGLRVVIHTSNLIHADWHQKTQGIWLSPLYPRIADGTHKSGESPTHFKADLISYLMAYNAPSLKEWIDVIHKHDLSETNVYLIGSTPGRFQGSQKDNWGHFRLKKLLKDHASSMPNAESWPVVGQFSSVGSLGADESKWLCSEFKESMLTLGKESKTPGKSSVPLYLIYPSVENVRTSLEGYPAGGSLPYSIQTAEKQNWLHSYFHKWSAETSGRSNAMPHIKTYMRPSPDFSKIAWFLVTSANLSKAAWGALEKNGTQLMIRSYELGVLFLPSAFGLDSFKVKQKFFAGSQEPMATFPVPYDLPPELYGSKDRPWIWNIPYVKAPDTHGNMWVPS
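Steps: enzyme plus compound, 15 min RT; add biotin/phosphotyrosine-FITC oligonucleotide (15 nM final), react 5 min; add donor/acceptor beads (10 ug/ml final), 10 min; read AlphaScreen. Tdp1 at 1 nM final.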
DT40 TDP1 no CPT: qHTS for Inhibitors of human tyrosyl-DNA phosphodiesterase 1 (TDP1): qHTS in cells in absence of CPT; AID 686978, 2013; hit rate 15% among 420,000; Potency, µM (top dose mostly 46.2 µM), for the others: at the highest dose activity change, negative = growth inhibition, usual class: inhibitors; DT40 Tdp1-/- hTDP1 cells, no CPT, ATP luminescence, 48 h; note: nearly all actives have a fitted effect of over 55% in size
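Growth kinetics read by CellTiter-Glo luminescence after ≥48 hr at 37 °C. Cells: DT40 Tdp1-/- stably carrying human TDP1, 400 per well, compound exposure in the absence of CPT (DMSO vehicle).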
DT40 TDP1 CPT: qHTS for Inhibitors of human tyrosyl-DNA phosphodiesterase 1 (TDP1): qHTS in cells in presence of CPT. chicken DT40 Tdp1-/-;hTDP1 cells + 20 nM CPT, ATP luminescence, 48 h. hit rate 12% among 420,000. Potency, µM (series often up to 46.2 µM), for the others: at the top dose activity change, negative = growth inhibition, usual class: inhibitors; note: nearly all actives have a fitted effect of over 55% in size
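Chicken DT40 Tdp1-/- cells complemented with human TDP1, 400 cells/well, exposed to compounds plus 20 nM camptothecin for at least 48 h at 37 C; viability read as ATP content by CellTiter-Glo luminescence.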
RORgamma inh: qHTS for inhibitors of ROR gamma transcriptional activity | Nuclear receptor ROR-gamma (Mus musculus), P51450 | Drosophila S2 Gal4-RORgamma UAS-luciferase reporter, 20 h | hit rate 5.4% among 310,000 | Potency, µM (titrated, usually from 53.6 µM), without a hit: top-dose activity change, negative = inhibition, hits mostly inhibitors; note: nearly all actives have a fitted effect of over 60% in size
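ROR gamma transcriptional activity was tracked as Gal4-UAS luciferase output in stably transfected Drosophila Schneider cells, with compound added 1 hr before 700 uM copper sulfate induction and a 20 hr ambient-temperature incubation.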
* = called active by the depositor; ? = inconclusive; / = no result shown; [ ] = another dose, or the depositor's remark. Only some compounds are listed: those with a hit (about 19% of all), similar ones and a draw of the others. Calls come from the whole dose curve; as a rule, active = well fitted curve in the direction sought with a large enough effect; inconclusive = small, poorly fitted or top-dose-only effect, or another doubt; inactive = no such curve, though single readings can be large; an effect the other way counts as inactive or inconclusive. % is set by controls: 0 for no effect and ±100 for the full control effect; potency is the fitted concentration of half-maximal effect.

SMILES	Gal4-VP16 FLuc	TDP1 block	DT40 TDP1 no CPT	DT40 TDP1 CPT	RORgamma inh
CC(C)C1(c2ccsc2)NC(=O)NC1=O (stereo not drawn)	/	/	-1.9%	2.5%	/
CCc1cccc(C)c1NS(=O)(=O)c1c(C(=O)N2CCCCCC2)c(C)n(C)c1C	/	8.4%	?	?	/
CN=C1S/C(=C\c2cn(CC(=O)OC)c3ccccc23)C(=O)N1C	2.0%	7.0%	?	-24.4%	-28.8%
Cc1c(-c2cccc(NC(=O)Nc3ccc(Cl)cc3)c2)nc2ncccn12	/	8.8%	?	?	/
NC(=S)N/N=C/c1ccc(C23CC4CC(CC(C4)C2)C3)cc1	2.82µM*	/	3.66µM*	9.2µM*	0.447µM*
Cc1ccc(S(=O)(=O)C(CNC(=O)C(=O)NCCc2ccc(Cl)cc2)c2ccco2)cc1 (stereo not drawn)	/	5.2%	?	-13.4%	/
COc1cc(/C=C/C(=O)N2CCCC2)cc(OC)c1OC	-4.4%	2.4%	3.2%	9.2%	0.2%
CN(C)c1ccc(/C=N/NC(=O)C2COc3ccccc3O2)o1 (stereo not drawn)	?	0.0%	-13.6%	?	?
O=C(NC(=S)N1CCc2ccccc21)c1ccccc1	0.501µM*	5.5%	18.4µM*	20.6µM*	0.562µM*
CN1CCN(c2ccccc2NC(=O)c2ccc(OCc3ccccc3)cc2)CC1	/	7.8%	?	16.4µM*	-21.8%[0.365 µM]
CSc1nc(N)nc2c1ncn2CC(=O)NCCCN1CCCC1=O	/	1.1%	-11.4%	-23.2%	/
COc1cccc(Nc2c3c(nc4c(-c5ccccc5)c(C)nn24)CCC3)c1	3.16µM*	-8.0%	13µM*	5.8%	?
CCNC(=S)N/N=C(\C)c1cccc(OC)c1	-25.1%	8.1%	11.3%	1.9%	2.51µM*
Cc1ccc(NC(C(=O)c2ccccc2)c2ccccc2)cc1 (stereo not drawn)	/	/	13µM*	?	/
NC(=O)c1ccc(C(=O)N/N=C(/Cc2ccccc2)c2ccccc2)cc1	16.8%	0.9%[56.1 µM]	-2.3%	-1.8%	37.9%
COc1ccc(-c2cc(C(=O)Nc3cc(C)n(Cc4ccc(Cl)cc4)n3)no2)cc1OC	?	1.9%	?	-16.0%	-39.7%
COc1ccc2cc(C(C)C(=O)N3CCC(C)CC3)ccc2c1 (stereo not drawn)	-1.9%	9.5%	?	16.4µM*	7.6%
COc1ccccc1/C=C/C=N/n1c(-c2ccc(C)cc2)n[nH]c1=S	2.82µM*	-8.2%	?	?	1.12µM*
CCOCCCNC(=O)Cn1cc2c(n1)-c1c(oc(C(=O)N3CCCC3)c1C)CC2	/	5.1%	?	?	/
COc1ccc(NC(=O)Cc2ccc(-c3ccccc3)cc2)cn1	-2.3%	7.5%	11.6µM*	13µM*	42.9%
CCOc1cccc(C2c3[nH]c4ccccc4c3CCN2C(=O)CCC2CCCC2)c1 (stereo not drawn)	/	0.0%	?	?	/
Cc1ccc(S(=O)(=O)Nc2ccc3c(c2)OCCO3)cc1C	-16.7%	8.4%	18.4µM*	?	?
Cc1cc(C(=O)NC2CC(C)(C)Cc3c2cnn3-c2ccccc2)n(C)n1 (stereo not drawn)	-14.2%	2.8%	?	?	41.2%
COc1ccccc1NC(=O)CCCC(=O)OC(C)C(=O)c1ccccc1 (stereo not drawn)	-4.5%	-3.8%	?	2.2%	?
COc1ccc(CCNC(=O)CCCC(=O)n2nc(C)c3ccccc32)cc1OC	3.5%	1.4%	-13.0%	?	2.6%
SMILES	Gal4-VP16 FLuc	TDP1 block	DT40 TDP1 no CPT	DT40 TDP1 CPT	RORgamma inh
Cn1ccnc1C(O)c1cccc(OCc2ccccc2)c1 (stereo not drawn)	15.0%	3.7%	-27.3%	-16.8%	13.5%
O=C(N/N=C\c1ccc[nH]1)C1COc2ccccc2O1 (stereo not drawn)	?	/	-0.2%	6.5%	11.2µM*
COCc1[nH]nc2c1C(c1ccnc3ccccc13)C(C#N)=C(N)O2 (stereo not drawn)	-8.0%	7.1%	9.2µM*	18.4µM*	-22.1%
NC(=O)NC(=O)COC(=O)c1cccnc1Nc1ccccc1F	1.6%	5.5%	-6.4%	-4.6%	1.3%
COc1ccc(/C=C\C(=O)c2c(O)ccc3c(C)cc(=O)oc23)cc1	-14.0%	0.0%	23.1µM*	-27.7%	?
COc1ccc(/C=N/NC(=O)c2nc(-c3ccccc3)n(-c3ccccc3)n2)c(O)c1	6.31µM*	8.0%	16.4µM*	?	2.24µM*
COc1ccc(CN2CCCN(CC(=O)Nc3cc(C)ccc3C)S2(=O)=O)cc1	/	1.9%	20.6µM*	20.6µM*	/
CC(=O)C1C(=O)C=C(c2cccs2)CC1c1ccccc1 (stereo not drawn)	-8.1%	0.0%	?	13.9%	12.6µM*
CC1=C(C(=O)Nc2cccnc2)C(c2ccccc2Cl)n2nc(-c3ccccc3)nc2N1 (stereo not drawn)	/	2.1%	-21.7%	?	/
O=c1cc(-c2ccccc2)oc2ccc(O)cc12	-2.5%	5.5%	?	?	-10.9%
COc1cccc(C(=O)c2sc(Nc3ccc(F)c(Cl)c3)nc2N)c1	/	-2.6%	-15.7%	2.0%	/
O=C(/C=C/c1ccccc1)N1CCC(Cc2ccccc2)CC1	-23.9%	-7.3%	?	?	30.9%
COc1ccc(NC(=O)C2Cc3c(-c4cccc(C(C)=O)c4)ccnc3O2)cc1 (stereo not drawn)	/	/	2.91µM*	2.31µM*	/
CC1CCCN(CCSc2ccc(Cl)cc2)C1 (stereo not drawn)	-0.4%	-5.1%	?	?	-10.5%
CCNC(=S)N/N=C(\C)c1ccc2ccccc2c1OC(F)F	7.08µM*	2.5%	16.4µM*	23.1µM*	1.26µM*
CCC(C)NC(=S)NNC(=O)c1ccc(C(C)(C)C)cc1 (stereo not drawn)	8.91µM*	10.4%	-5.9%	-2.9%	10µM*
C/C(=N/NC(=O)c1nnn(-c2nonc2N)c1CSc1ccc(Cl)cc1)c1ccncc1	/	/	?	-23.4%	/
COc1ccccc1C(C)NCC(=O)c1c(C)[nH]c2ccccc12 (stereo not drawn)	/	/	17.8µM*	11.2µM*	/
CCNc1ncc2nc(-c3cn(C)c4ccccc34)c(=O)n(Cc3cccc(OC)c3)c2n1	5.0%	/	-1.7%	10.5%	-21.8%
